HIV RNase H inh-1: inhibitors of HIV-1 reverse transcriptase RNase H. P04585. RT-RNase H RNA/DNA duplex cleavage, fluorescence. inhibition, % at 10 µM. hit rate 1.9% among 65,000. AID 565; in the data active means inhibition above about 50%
RmlC RmlD mix: mixture blocks RmlC and RmlD coupled enzyme activity. RmlC/RmlD coupled enzyme inhibition, 384-well mixture HTS. inhibition, % at 5.5 µM. hit rate 0.39% among 110,000; in the data active means inhibition above about 30%, passing the limit was not always enough; inconclusive means no clear call, values can overlap the other calls
HIV RNase H inh-2: confirmation of HIV-1 reverse transcriptase RNase H inhibitors; shares compounds with HIV RNase H inh-1; Recombinant RT RNase H, fluorescent RNA/DNA duplex cleavage; inhibition, % at 10 µM; hit rate 39% among 1,000; in the data active means inhibition above about 48%; inconclusive means no clear call, values can overlap the other calls
Numbers without * were called inactive. The full list was thinned out, with hits kept by preference.

For COc1ccc(-n2nnnc2SCC(=O)N2CCOCC2)cc1 the results were HIV RNase H inh-1 -2 and RmlC RmlD mix -6.
Screening COc1ccc(C(=O)Nc2ccccc2C(=O)NC(C(=O)NCc2ccco2)C(C)C)cc1 (stereo unspecified) returned HIV RNase H inh-1 82*, RmlC RmlD mix 9 and HIV RNase H inh-2 7.
For Cc1cc(NS(=O)(=O)c2ccc(NC(=O)Cc3cccs3)cc2)no1 the results were HIV RNase H inh-1 -7 and RmlC RmlD mix 8.
`COc1cc(C(=O)Nc2cc(-c3nc4cc(C)ccc4o3)ccc2C)cc(OC)c1OC` gave HIV RNase H inh-1 8.
Screening CCOC(=O)c1ccc(NC(=O)c2c(N)n(Cc3ccccc3)c(=O)[nH]c2=O)cc1 returned RmlC RmlD mix 17.
For CCOc1ccc(/C=N/n2c(SC)nnc2-c2ccccc2)cc1OCC the results were RmlC RmlD mix 13.
For O=C(NCc1ccccn1)c1c(O)c2cccc3c2n(c1=O)CC3 the results were HIV RNase H inh-1 4.
OCCN1CCN(C(c2cccs2)c2ccc3cccnc3c2O)CC1 (stereo unspecified) was read as HIV RNase H inh-1 72*, RmlC RmlD mix -9 and HIV RNase H inh-2 9.
C(=N\n1cnnc1)/c1ccc2ncccc2c1 was read as HIV RNase H inh-1 -14 and RmlC RmlD mix 8.
Screening N#Cc1c(-c2cccnc2)c2c([nH]c1=S)CCCC2 returned HIV RNase H inh-1 90*, RmlC RmlD mix -14 and HIV RNase H inh-2 69*.
For Cc1ccc(C)n1-c1cccc(C(=O)O)c1 the results were HIV RNase H inh-1 71*, RmlC RmlD mix -3 and HIV RNase H inh-2 inconclusive.
Screening CN(C)c1ccc(/C=C(\C#N)C(=O)Nc2nc3c(s2)CCN(Cc2ccccc2)C3)cc1 returned RmlC RmlD mix -9.
Screening Cc1sc2nc(SCC(=O)NCc3ccco3)n(-c3ccccc3)c(=O)c2c1C returned HIV RNase H inh-1 27 and RmlC RmlD mix -9.
`O=C(Cc1ccc(S(=O)(=O)N2CCCC2)s1)Nc1nc2c(s1)CCCC2` gave HIV RNase H inh-1 76*, RmlC RmlD mix 9 and HIV RNase H inh-2 -3.
CCOc1cc2[nH]c(=O)n(CC3CCC(C(=O)NC(C)CC)CC3)c(=O)c2cc1OCC (stereo unspecified) was read as HIV RNase H inh-1 0.
Screening CC(O)c1nc2ccccc2n1CCOc1ccccc1 (stereo unspecified) returned RmlC RmlD mix 4.
COc1ccc(-c2ocnc2C(=O)Nc2ccccc2N2CCCCC2)cc1 was read as HIV RNase H inh-1 76*, RmlC RmlD mix -23 and HIV RNase H inh-2 45.
Screening Cn1c(/C=N/NC(=O)c2ccccc2)nc2ccccc21 returned RmlC RmlD mix -7.
`CCN(CC)S(=O)(=O)c1ccc2oc(SCC3CN=C(c4ccc(OC)cc4)S3)nc2c1` (stereo unspecified) gave HIV RNase H inh-1 59*, RmlC RmlD mix 6 and HIV RNase H inh-2 6.
Screening O=C(CSc1nnnn1-c1ccc2c(c1)OCCO2)N1CCc2ccccc21 returned HIV RNase H inh-1 1 and RmlC RmlD mix 7.
For CCOc1ccc(S(=O)(=O)NCCC(=O)OC(C)C(=O)N2CCc3ccccc32)cc1 (stereo unspecified) the results were HIV RNase H inh-1 2 and RmlC RmlD mix 6.
`COc1cc(C(=O)N2CCN(c3ncnc4sc(C)c(C)c34)CC2)cc(OC)c1OC` gave HIV RNase H inh-1 4 and RmlC RmlD mix 48.
COc1cc(/C=N/Nc2nn3cnnc3c3ccccc23)ccc1O was read as RmlC RmlD mix 15.
C=CCn1c(SCC(N)=O)nnc1-c1ccccc1O was read as HIV RNase H inh-1 -1 and RmlC RmlD mix -70.
Cc1cc2nc(-c3ccc(SCC(=O)N4CCc5ccccc54)nc3)[nH]c2cc1C was read as RmlC RmlD mix -42.
For COc1ccc2nc(S(=O)Cc3ncc(C)c(OC)c3C)[nH]c2c1 (stereo unspecified) the results were HIV RNase H inh-1 76*, RmlC RmlD mix -10 and HIV RNase H inh-2 18.
`Cc1cc(C)cc(NC(=O)C2CCCN(c3nccc(C)n3)C2)c1` (stereo unspecified) gave HIV RNase H inh-1 -5 and RmlC RmlD mix 8.
Cc1ccc(-c2cc(C(=O)NCCCn3ccnc3)c3cc(Br)ccc3n2)o1 was read as HIV RNase H inh-1 78*, RmlC RmlD mix -15 and HIV RNase H inh-2 22.
`CCOc1cc2[nH]c(=O)n(CCC(=O)NCCc3ccc(OC)c(OC)c3)c(=O)c2cc1OCC` gave HIV RNase H inh-1 0 and RmlC RmlD mix -5.
Screening COC(=O)C1=C(C(=O)OC)[C@@H]2Nc3ccccc3[C@@]23C[C@@H](C(=O)OC)N(C(=O)c2ccco2)C3=N1 returned RmlC RmlD mix 13.
Screening CCCN1CCC(=O)N([C@H](CSc2ccc(OC)cc2)c2ccccc2)CC1 returned RmlC RmlD mix 6.
For O=C(NCc1ccc2c(c1)OCO2)c1c(O)c2cccc3c2n(c1=O)CCC3 the results were HIV RNase H inh-1 72*, RmlC RmlD mix -2 and HIV RNase H inh-2 10.
Screening CCOC(=O)c1c(C)[nH]c(C(=O)CSc2nnc(CC(C)c3ccccc3)o2)c1C (stereo unspecified) returned HIV RNase H inh-1 72*, RmlC RmlD mix -4 and HIV RNase H inh-2 inconclusive.
For O=C1C=C(c2ccc(F)nc2)CCC1 the results were RmlC RmlD mix 12.
Screening Cc1cccn2c(=O)c3cc(C#N)c(=O)n(-c4c(C)n(C)n(-c5ccccc5)c4=O)c3nc12 returned HIV RNase H inh-1 1 and RmlC RmlD mix 10.
For Cc1ccccc1C(=O)Nc1nncs1 the results were RmlC RmlD mix 6.
`COc1ccc(C2/C=C\CN(C(=O)NC(C)C)CC(=O)N2Cc2ccc(F)cc2)cc1` (stereo unspecified) gave RmlC RmlD mix 3.
`COC(=O)C1=C(C(=O)OC)[C@@H]2Nc3ccccc3[C@@]23C[C@@H](C(=O)OC)N(C(=O)CC(C)C)C3=N1` gave RmlC RmlD mix -7.
Screening COc1ccc(-n2ncc3c(N4CCN(c5cccc(C)c5C)CC4)ncnc32)cc1 returned HIV RNase H inh-1 84*.
For O=S(=O)(Cc1ccc(Cl)cc1)N1CCCC1 the results were HIV RNase H inh-1 -8 and RmlC RmlD mix -13.
N#CC1=C(N)SC(N)=C(C#N)C1c1ccoc1 was read as HIV RNase H inh-1 86*, RmlC RmlD mix 9 and HIV RNase H inh-2 44.
`CCN(CC)C(=O)c1sc2nc(N3CCOCC3)c3c(c2c1N)CCCC3` gave RmlC RmlD mix -90.
Screening Cc1cc(NC(=O)CSc2nc(C3CC3)nc3sc4c(c23)CCC(C)C4)no1 (stereo unspecified) returned HIV RNase H inh-1 70*, RmlC RmlD mix 4 and HIV RNase H inh-2 97*.
O=C(CSc1nnc(-c2ccccn2)n1Cc1ccccc1)Nc1ccc2c(c1)OCO2 was read as HIV RNase H inh-1 77*, RmlC RmlD mix 4 and HIV RNase H inh-2 6.
`COc1cc(-c2nn3c(Cc4ccccc4)nnc3s2)cc(OC)c1OC` gave HIV RNase H inh-1 91*, RmlC RmlD mix 15 and HIV RNase H inh-2 80*.
`COc1ccccc1CCn1cnc2c3cc(C)ccc3n(C)c2c1=O` gave HIV RNase H inh-1 7 and RmlC RmlD mix 14.
Screening CCCc1nnc(NC(=O)Cn2c(=O)sc3ccccc32)s1 returned HIV RNase H inh-1 76*, RmlC RmlD mix -7 and HIV RNase H inh-2 18.
Screening CCN1C(c2ccc(F)cc2)=CS/C1=C(\C#N)c1nnc2n1-c1ccccc1SC2 returned HIV RNase H inh-1 -6 and RmlC RmlD mix -1.

High-throughput results from PubChem BioAssay.
